The panel holds about 83,000 compounds, 20% with a hit somewhere; the sample as a whole holds those more often.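 Note: values are percent growth. 100 is the growth of untreated cells, values between 100 and 0 indicate rising inhibition; between -100 and 0 indicates cell death.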 Values without a mark were called inactive. Calls of active or inactive are those of the source. The calls were made as follows: active = growth percent below 10; inactive = the rest.

This assay deals with MDA-MB-468 breast. Briefly: NCI-60 one-dose screen, 48 h (100 = growth as untreated, 0 = no growth, -100 = all killed). The settings on record: 10 µM unless noted.
Take `CC(=O)c1ccc(Nc2nc(C(C)=O)c(C)s2)cc1`: the growth was 94.5%.

With `O=C(N/N=C(\CS(=O)(=O)c1ccccc1)c1cc2cc(Br)ccc2oc1=O)c1ccccc1`, the growth is 109%.

Take `C=C(C)[C@@H]1CC[C@]2(C(N)=O)CC[C@]3(C)[C@H](CC[C@@H]4[C@@]5(C)C/C(=C/c6cccnc6)C(=O)C(C)(C)[C@@H]5CC[C@]43C)[C@@H]12`: the growth was 14.5% [100 µM].

As for `CCC(C)(C)c1ccc(OCCCCCCN2CCNCC2)cc1`, the growth is -9.22% (active).

The record behind these values is PubChem BioAssay (NCI).
